In PubChem BioAssay AID1159580 (chemical genetic matrix, 2015):
“And” between values parts separate entries of the source, which are not always exact repeats. Equal entries are not always repeated. Screen size: about 5,500 compounds; about 2,000 (36%) were called active. Inconclusive results (about 18%) are left out. No stated cut-off is given here; in the data, active means normalized growth mostly below about 0.91 (no sharp cut-off); inconclusive means no clear call, values can overlap the other calls; inactive means mostly above about 0.92. The list shows a part of the results.

Assay: chemical genetic growth profiling, strain panel (AID 1159580);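 further: tested at 20 µM; growth read once vehicle control cultures reached saturation at 30 °C; 1 = growth at the plate median or of vehicle wells; lower values mean less growth of the strain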
Conditions: S. cerevisiae deletion strains, growth OD

Measured: normalized growth

CNC[C@@H](O)c1ccc(O)c(O)c1
inactive: locus YAL013W, strain DEP1, hits give low values 0.993 | locus YAL021C, strain ccr4, hits give low values 1 | locus YAL026C, strain drs2, hits give low values 0.984 | locus YAL030W, strain snc1, hits give low values 1 | locus YBL061C, strain skt5, hits give low values 1 | locus YBR009C, strain hhf1, hits give low values 0.997 | locus YBR021W, strain FUR4, hits give low values 1.02 | locus YBR023C, strain chs3, hits give low values 1.01 | locus YBR171W, strain sec66, hits give low values 1 | locus YBR229C, strain ROT2, hits give low values 0.96 | locus YBR231C, strain swc5, hits give low values 0.991 | locus YBR279W, strain paf1, hits give low values 1 | locus YCL011C, strain gbp2, hits give low values 1.02 | locus YCL016C, strain dcc1, hits give low values 1.02 | locus YCL029C, strain bik1, hits give low values 0.984 | locus YCL061C, strain MRC1, hits give low values 1.01 | locus YCL069W, strain vba3, hits give low values 1.01 | locus YCR088W, strain abp1, hits give low values 1.01 | locus YDL005C, strain med2, hits give low values 0.997 | locus YDL035C, strain GPR1, hits give low values 0.981 | locus YDL040C, strain nat1, hits give low values 1 | locus YDL074C, strain BRE1, hits give low values 0.984 | locus YDL101C, strain DUN1, hits give low values 0.986 | locus YDL185W, strain tfp1, hits give low values 0.966 | locus YDL192W, strain arf1, hits give low values 0.979 | locus YDR001C, strain nth1, hits give low values 1.01 | locus YDR069C, strain doa4, hits give low values 0.989 | locus YDR101C, strain arx1, hits give low values 0.982 | locus YDR137W, strain rgp1, hits give low values 1.03 | locus YDR159W, strain sac3, hits give low values 1 | locus YDR162C, strain NBP2, hits give low values 0.977 | locus YDR195W, strain ref2 0.989 | locus YDR297W, strain sur2, hits give low values 0.995 | locus YDR318W, strain mcm21, hits give low values 0.983 | locus YDR334W, strain swr1, hits give low values 0.993 | locus YDR335W, strain msn5, hits give low values 1 | locus YDR388W, hits give low values 0.99 | locus YDR392W, strain spt3, hits give low values 0.93 | locus YDR502C, strain sam2, hits give low values 0.996 | locus YEL003W, strain gim4, hits give low values 1 | locus YEL037C, strain rad23, hits give low values 1 | locus YEL061C, strain CIN8 (second series), hits give low values 1.01 | locus YEL061C, strain CIN8, hits give low values 0.978 | locus YER015W, strain faa2, hits give low values 1.01 | locus YER016W, strain bim1, hits give low values 1.01 | locus YER110C, hits give low values 0.984 | locus YER111C, strain swi4, hits give low values 1.02 | locus YER155C, strain BEM2 (second series), hits give low values 0.988 | locus YER155C, strain BEM2, hits give low values 1 | locus YER167W, strain BCK2, hits give low values 1.01 | locus YFR010W, strain ubp6, hits give low values 0.993 | locus YGL078C, strain dbp3, hits give low values 0.993 | locus YGL086W, strain mad1, hits give low values 0.977 | locus YGL167C, strain pmr1, hits give low values 1 | locus YGL173C, strain kem1, hits give low values 1 | locus YGL227W, strain vid30, hits give low values 1 | locus YGL240W, strain doc1, hits give low values 0.989 | locus YGL248W, strain PDE1, hits give low values 1 | locus YGL253W, strain hxk2, hits give low values 1.01 | locus YGR135W, strain pre9, hits give low values 1.04 | locus YGR229C, strain SMI1, hits give low values 0.99 | locus YGR252W, strain gcn5, hits give low values 1.02 | locus YHR013C, strain ard1, hits give low values 1.04 | locus YHR027C, strain rpn1, hits give low values 1.01 | locus YHR030C, strain SLT2, hits give low values 0.999 and 1.05 | locus YHR079C, strain IRE1 (second series), hits give low values 0.951 | locus YHR079C, strain IRE1, hits give low values 1.04 | locus YHR094C, strain hxt1, hits give low values 0.977 | locus YHR129C, strain ARP1, hits give low values 0.999 | locus YHR142W, strain chs7, hits give low values 1.02 | locus YHR200W, strain rpn10, hits give low values 0.97 | locus YIL066C, strain RNR3, hits give low values 0.986 | locus YIL073C, strain SPO22, hits give low values 1.02 | locus YIL125W, strain kgd1, hits give low values 0.983 | locus YIR030C, strain dcg1, hits give low values 0.999 | locus YJL092W, strain hpr5, hits give low values 1.01 | locus YJL095W, strain BCK1 (second series), hits give low values 1.01 | locus YJL095W, strain BCK1, hits give low values 1.03 and 1.07 | locus YJL115W, strain asf1, hits give low values 0.996 | locus YJL129C, strain trk1, hits give low values 1 | locus YJL134W, strain LCB3, hits give low values 0.993 | locus YJL154C, strain vps35, hits give low values 1 | locus YJL164C, strain tpk1, hits give low values 0.995 | locus YJL166W, strain qcr8, hits give low values 1.01 | locus YJL168C, strain set2, hits give low values 0.987 | locus YJL187C, strain SWE1 (second series), hits give low values 0.981 | locus YJL187C, strain SWE1, hits give low values 1 | locus YJR043C, strain POL32, hits give low values 0.978 | locus YJR066W, strain TOR1, hits give low values 0.985 | locus YJR075W, strain HOC1, hits give low values 0.994 | locus YKL009W, strain mrt4, hits give low values 0.986 | locus YKL068W, hits give low values 0.977 | locus YKL085W, strain MDH1 (second series), hits give low values 0.996 | locus YKL085W, strain MDH1, hits give low values 0.996 | locus YKL160W, strain elf1, hits give low values 1.03 | locus YKR001C, strain vps1, hits give low values 0.982 | locus YKR026C, strain gcn3, hits give low values 1 | locus YKR091W, strain srl3, hits give low values 1.01 | locus YLL001W, strain dnm1, hits give low values 1.01 | locus YLL026W, hits give low values 1 | locus YLL041C, strain sdh2, hits give low values 1 | locus YLR027C, strain aat2, hits give low values 1 | locus YLR039C, strain RIC1, hits give low values 1.03 | locus YLR058C, strain SHM2, hits give low values 0.984 | locus YLR102C, strain apc9, hits give low values 0.968 | locus YLR113W, strain HOG1, hits give low values 1.08 | locus YLR221C, strain rsa3, hits give low values 1.02 | locus YLR258W, strain gsy2, hits give low values 1.02 | locus YLR262C, strain YPT6 (second series), hits give low values 1 | locus YLR262C, strain YPT6, hits give low values 0.947 | locus YLR268W, strain sec22, hits give low values 0.972 | locus YLR320W, strain mms22, hits give low values 1.03 | locus YLR330W, strain CHS5, hits give low values 0.992 | locus YLR342W, strain FKS1 (second series), hits give low values 0.999 | locus YLR342W, strain FKS1, hits give low values 1.01 | locus YLR357W, strain rsc2, hits give low values 0.957 | locus YLR370C, strain arc18, hits give low values 1.01 | locus YLR371W, strain rom2, hits give low values 0.983 | locus YLR384C, strain iki3, hits give low values 0.999 | locus YLR418C, strain cdc73, hits give low values 0.996 | locus YML016C, strain PPZ1, hits give low values 0.994 | locus YML032C, strain rad52, hits give low values 0.997 | locus YML120C, strain ndi1, hits give low values 1.03 | locus YML124C, strain tub3, hits give low values 0.983 | locus YMR058W, strain fet3, hits give low values 1 | locus YMR078C, strain ctf18, hits give low values 0.99 | locus YMR125W, strain sto1, hits give low values 0.991 | locus YMR129W, hits give low values 1.01 | locus YMR205C, strain PFK2, hits give low values 1.04 | locus YMR223W, strain ubp8, hits give low values 1.02 | locus YMR231W, strain pep5, hits give low values 0.999 | locus YMR263W, strain SAP30, hits give low values 0.995 | locus YMR307W, strain GAS1, hits give low values 1.05 | locus YNL067W, strain RPL9B, hits give low values 0.992 | locus YNL071W, strain lat1, hits give low values 1.02 | locus YNL153C, strain GIM3, hits give low values 0.993 | locus YNL183C, strain NPR1, hits give low values 0.99 | locus YNL209W, strain ssb2, hits give low values 1 | locus YNL233W, strain BNI4, hits give low values 0.999 | locus YNL248C, strain rpa49, hits give low values 1.02 | locus YNL250W, strain rad50, hits give low values 0.96 | locus YNL271C, strain bni1, hits give low values 0.988 | locus YNL298W, strain CLA4, hits give low values 0.979 | locus YNL307C, strain MCK1, hits give low values 0.905 | locus YNL322C, strain KRE1 (second series), hits give low values 1.02 | locus YNL322C, strain KRE1, hits give low values 1 | locus YNR049C, strain mso1, hits give low values 1 | locus YNR052C, strain pop2, hits give low values 0.984 | locus YOL012C, strain htz1 0.8 | locus YOL147C, strain pex11, hits give low values 0.989 | locus YOR001W, strain rrp6, hits give low values 1.01 | locus YOR061W, strain CKA2, hits give low values 0.967 | locus YOR069W, strain VPS5, hits give low values 0.991 | locus YOR070C, strain gyp1, hits give low values 1 | locus YOR080W, strain dia2, hits give low values 0.997 | locus YOR083W, strain WHI5, hits give low values 1.03 | locus YOR106W, strain vam3, hits give low values 1.02 | locus YOR136W, strain idh2, hits give low values 0.965 | locus YOR144C, strain elg1, hits give low values 0.986 | locus YOR184W, strain ser1, hits give low values 0.982 | locus YOR231W, strain MKK1, hits give low values 1.07 | locus YOR265W, strain rbl2, hits give low values 1 | locus YOR270C, strain vph1, hits give low values 1.05 | locus YOR290C, strain snf2, hits give low values 0.955 | locus YOR316C, strain cot1, hits give low values 0.966 | locus YPL051W, strain arl3, hits give low values 0.998 | locus YPL055C, strain LGE1, hits give low values 1.02 | locus YPL078C, strain atp4, hits give low values 1.01 | locus YPL106C, strain sse1, hits give low values 0.984 | locus YPL240C, strain hsp82, hits give low values 1.01 | locus YPL256C, strain CLN2, hits give low values 1.03 | locus YPR119W, strain clb2, hits give low values 0.968 | locus YPR141C, strain kar3, hits give low values 0.975 | locus YPR163C, strain tif3, hits give low values 0.986 | locus YPR167C, strain met16, hits give low values 0.989 | strain wtn01, hits give low values 1
